The target in the first test is PUM1 PUF domain R4-WAG (Homo sapiens, UniProt Q14671 828-1176, N971W;H972A;Q975G). Put plainly: yeast three-hybrid, YBZ-1, SC-Leu-His + 0.5 mM 3-AT, 4 days. Particulars: tags: N-Gal4 AD-HA kept; label: inside an RPR1-promoter hybrid RNA with tandem MS2 sites; ssRNA. The procedure, abridged:
(§1)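 A centromeric plasmid in strain YBZ-1 co-expressed Pumilio-1 PUF domain libraries, randomized at the three base-contacting residues of each repeat, with matching RNA elements; the strain carries a LexA–MS2 coat fusion and a HIS3 reporter. After four days on SC-Leu (input) or SC-Leu-His + 0.5 mM 3-AT (selection), the repeat regions were PCR-amplified and Illumina-sequenced. The interaction score is the log change in variant frequency from input to selection, using log2 and a pseudocount of 1 where absent.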
Regarding “GGCUAGAACUAGUGGAUCCCCCGGCGCCCGGCGGCUCGAGCCCGGGUAAGUGUACAUAGUCUGCAUGCCGCCGGGCGCCAUGCCUGCAGGUCGACUCUAGAAAACAUG”, the binding signal was 3.92 log2 enrichment (interaction score). Same read-out and setting: as for “GGCUAGAACUAGUGGAUCCCCCGGCGCCCGGCGGCUCGAGCCCGGGUAAGUGUAUAUAGUCUGCAUGCCGCCGGGCGCCAUGCCUGCAGGUCGACUCUAGAAAACAUG”, the figure is 4.74 log2 enrichment (interaction score); as for “GGCUAGAACUAGUGGAUCCCCCGGCGCCCGGCGGCUCGAGCCCGGGUAAGUGUAAAUAGUCUGCAUGCCGCCGGGCGCCAUGCCUGCAGGUCGACUCUAGAAAACAUG”, 2.25 log2 enrichment (interaction score).

The target in the next test is PUM1 PUF domain R5-PRA (Homo sapiens, UniProt Q14671 828-1176, C1007P;Q1011A). The test is described as above. Conditions: tags: N-Gal4 AD-HA kept; label: inside an RPR1-promoter hybrid RNA with tandem MS2 sites; ssRNA. In outline:
as §1
Turning to “GGCUAGAACUAGUGGAUCCCCCGGCGCCCGGCGGCUCGAGCCCGGGUAAGUGUGAAUAGUCUGCAUGCCGCCGGGCGCCAUGCCUGCAGGUCGACUCUAGAAAACAUG”, the binding signal is 1.9 log2 enrichment (interaction score). Still for that read-out and setting: as for “GGCUAGAACUAGUGGAUCCCCCGGCGCCCGGCGGCUCGAGCCCGGGUAAGUGUUAAUAGUCUGCAUGCCGCCGGGCGCCAUGCCUGCAGGUCGACUCUAGAAAACAUG”, the figure is 2.94 log2 enrichment (interaction score). The same measure, in the same setting: as for “GGCUAGAACUAGUGGAUCCCCCGGCGCCCGGCGGCUCGAGCCCGGGUAAGUGUAAAUAGUCUGCAUGCCGCCGGGCGCCAUGCCUGCAGGUCGACUCUAGAAAACAUG”, the figure is 4.36 log2 enrichment (interaction score).

For another test, the target named is PUM1 PUF domain R3-LYA (Homo sapiens, UniProt Q14671 828-1176, C935L;R936Y;Q939A). The description is as above. Conditions: tags: N-Gal4 AD-HA kept; label: inside an RPR1-promoter hybrid RNA with tandem MS2 sites; ssRNA. The procedure, abridged: as §1
Regarding “GGCUAGAACUAGUGGAUCCCCCGGCGCCCGGCGGCUCGAGCCCGGGUAAGUGUAAGUAGUCUGCAUGCCGCCGGGCGCCAUGCCUGCAGGUCGACUCUAGAAAACAUG”, the binding signal was 4.73 log2 enrichment (interaction score). Take “GGCUAGAACUAGUGGAUCCCCCGGCGCCCGGCGGCUCGAGCCCGGGUAAGUGUAAUUAGUCUGCAUGCCGCCGGGCGCCAUGCCUGCAGGUCGACUCUAGAAAACAUG”: the binding signal is 4.81 log2 enrichment (interaction score). For “GGCUAGAACUAGUGGAUCCCCCGGCGCCCGGCGGCUCGAGCCCGGGUAAGUGUAAAUAGUCUGCAUGCCGCCGGGCGCCAUGCCUGCAGGUCGACUCUAGAAAACAUG”, the binding signal was 2.44 log2 enrichment (interaction score).

The record behind these values is article PMC8384837, “Expanding the binding specificity for RNA recognition by a PUF domain”.
